Source: PubChem BioAssay
Rows were chosen to be rich in hits. Some 7.9% of all compounds tested hit in one or more screens of this group.
KB-3-1 cytotox: kills parental KB-3-1 adenocarcinoma cells; KB-3-1 viability, CellTiter-Glo ATP luminescence, 72 h; Potency, µM (highest dose often 46.1 µM), actives largely listed as cytotoxic; actives 1.4% (n = 400,000); AID 1347075; also: nearly all actives have a fitted effect of over 60% in size
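Screening of KB-3-1 cells (DMEM, 10% FBS, phenol-red free) ran from lowest to highest compound concentration; after 72 h at 37 °C viability was read luminescently and curves fitted.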
MCF10A rerep: inducers of DNA re-replication in MCF 10A breast cells; Potency, µM (top dose mostly 46.1 µM), usual class: activators; actives 2.9% (n = 350,000); MCF 10A DNA re-replication, Hoechst nuclear intensity, 48 h; also: nearly all actives have a fitted effect of over 50% in size
HT1080-NT tox: kills 2HG-producing HT-1080-NT fibrosarcoma cells. HT-1080-NT fibrosarcoma viability, CellTiter-Glo ATP luminescence, 48 h. actives 1.6% (n = 360,000). Potency, µM (titrated, usually from 46.1 µM), actives largely listed as cytotoxic. AID 686970;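 also: NT is the 2HG producing partner of a matched IDH1 knockdown line; nearly all actives have a fitted effect of over 55% in size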
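A 48-hour cytotoxicity screen used HT-1080-NT cells plated 2 hours before compound delivery. ATP-based CellTiter-Glo luminescence measured viability, normalized to DMSO and no-cell controls.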
HT1080 IDH1KD tx: HT-1080 IDH1 knockdown cell toxicity (counter line); HT-1080 IDH1 knockdown viability, ATP luminescence, 48 h; Potency, µM (series often up to 46.1 µM), actives largely listed as cytotoxic; actives 2% (n = 360,000)
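Viability of IDH1-knockdown HT-1080 fibrosarcoma cells was assessed by CellTiter-Glo after 48 h at 37 °C with titrated compound; concentration-effect curves were classified by fit quality and response size.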
SW480 rerep: induces DNA re-replication in SW480 colon adenocarcinoma cells; SW480 DNA re-replication, Hoechst DNA content imaging, 48 h; Potency, µM (series often up to 46.1 µM), usual class: activators; actives 1.8% (n = 340,000); also: nearly all actives have a fitted effect of over 55% in size
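Quantitative HTS format with DMSO vehicle controls; 48 hr drug incubation at 37 C, then 40 min Hoechst staining and scanning imager measurement at 405 nm excitation.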
KB-V1 MDR tox: KB-V1 MDR subline cytotoxicity; Potency, µM (titrated, usually from 46.1 µM), hits mostly cytotoxic; AID 1347076; KB-V1 MDR cells viability, CellTiter-Glo, 72 h; actives 3.4% (n = 400,000); also: nearly all actives have a fitted effect of over 60% in size
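Drug-selected KB-V1 cells, grown in DMEM lacking phenol red with 10% FBS, receive compound titrations; after three days at 37 degrees C, surviving cell ATP is quantified by CellTiter-Glo luminescence and responses normalized and curve-fitted.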
Hits are given with their value; i = inactive; ? = inconclusive; nt = no result given; [ ] = dose if it differs, or a comment. Calls follow the shape of the dose curve; as a rule, active = well fitted curve in the direction sought with a large enough effect; inconclusive = small, poorly fitted or top-dose-only effect, or another doubt; inactive = no such curve, though single readings can be large; an effect the other way counts as inactive or inconclusive.

SMILES | KB-3-1 cytotox | MCF10A rerep | HT1080-NT tox | HT1080 IDH1KD tx | SW480 rerep | KB-V1 MDR tox
COc1ccc(NC(=S)N(CCCN2CCCC2)Cc2cccn2Cc2ccc(Cl)cc2)cc1Cl | i | 20.6µM | ? | ? | 23.1µM | 18.4µM
O=C(Nc1ccc(N2CCN(c3ncccc3C(F)(F)F)CC2)nc1)c1cccs1 | 16.4µM | ? | 18.4µM | 20.6µM | i | 18.4µM
Cc1ccccc1CNC(=O)CCS(=O)(=O)c1cc2c3c(c1)CCN3C(=O)CC2 | i | nt | nt | nt | nt | i
N#Cc1c(C(F)(F)F)cc(=O)n2c1[nH]c1ccccc12 | i | 18µM | 4.6µM | 26µM | ? | i
O=C(/C=C/c1cn(-c2ccccc2)nc1-c1cccnc1)c1ccco1 | ? | ? | ? | ? | ? | 20.6µM
COc1ccc(C(=O)c2ccc(CC#N)s2)cc1 | ? | i | ? | ? | i | ?
CCc1ccc(CNC(=O)c2cc3c(s2)-c2ccccc2OC3)cc1 | 15µM | nt | nt | nt | nt | ?
COc1cccc(Cn2c(=O)c3[nH]cnc3n(-c3ccccc3C)c2=O)c1 | i | i | i | i | i | i
CCc1ccc(OCC(=O)N2CCc3ccccc32)cc1 | i | i | i | i | i | i
O=C1c2ccccc2C(=O)N1OS(=O)(=O)c1ccc(F)cc1 | i | i | i | i | i | i
COc1cccc(C2CC(=O)N(c3ccc(F)cc3)C3=C2C(=O)OC3)c1OC (stereo not given) | i | nt | nt | nt | nt | i
Cc1cccc(N2CCN(C(=O)c3cccc(S(=O)(=O)N4CCCCC4)c3)CC2)c1C | ? | 15µM | ? | ? | ? | ?
CCN(CC)c1ccc(C2NC(=O)c3ccccc3N2)cc1 (stereo not given) | 4.11µM | 5.8µM | ? | ? | 10.3µM | 2.31µM
Cc1cc(C)c(NC(=O)CSC2=Nc3ccccc3C3=NC(CC(=O)NCc4cccs4)C(=O)N23)c(C)c1 (stereo not given) | i | nt | nt | nt | nt | i
CN(C)c1ccc(/C=C2\N=C(c3ccc(Cl)c([N+](=O)[O-])c3)NC2=O)cc1 | ? | i | i | i | i | i
Cc1cc(C)n(S(=O)(=O)/C=C/c2ccccc2)n1 | ? | 16µM | 2.8µM | ? | ? | ?
CCOC(=O)[C@H]1[C@H]2COc3ccc(OC)cc3[C@@H]2N2C(=O)c3ccccc3NC(=O)[C@@]12C | i | ? | i | i | i | i
COc1ccc(CN(C(=O)Nc2cc(C)ccc2C)C2CCN(C(C)=O)CC2)cc1 | i | nt | nt | nt | nt | i
O=[N+]([O-])c1cc(Cl)cc2c1nc(NCCO)c1ccccc12 | 18µM | i | ? | ? | ? | ?
CCN(CC)c1ccc(CNS(=O)(=O)c2cc3c(cc2C)NC(=O)CO3)cc1 | i | nt | nt | nt | nt | i
CC1CCN(c2nc(/C=C/c3ccccc3)nc3ccccc23)CC1 | i | 20.6µM | ? | ? | i | ?
COc1ccc(OC)c(NC(=O)c2ccccc2SC)c1 | i | i | i | i | i | 18.4µM
COc1ccc(C=C2NC(=O)NC2=O)cc1O | i | nt | i | i | nt | i
COc1ccc(Cl)cc1Nc1nc(Cl)nc(NCCO)n1 | i | nt | i | i | nt | i
O=c1[nH]nc(Sc2ncnc3sccc23)n1CCc1ccccc1 | ? | ? | 18µM | ? | i | i
SMILES | KB-3-1 cytotox | MCF10A rerep | HT1080-NT tox | HT1080 IDH1KD tx | SW480 rerep | KB-V1 MDR tox
Cc1cc(N=Cc2c(O)ccc3ccccc23)no1 | i | i | ? | ? | i | ?
Cc1ccc(C)c(N2CCN(C(=O)c3ccc4c(c3)c(C)c(C)n4C)CC2)c1 | ? | 5.17µM | ? | ? | ? | i
Cc1ccc(NC(=O)CCC(=O)NNC(=O)Cc2ccccc2)cc1C | i | 1.8µM | i | i | i | i
COc1cc(C(=O)Nc2ccc(Oc3ncnc4sc(-c5ccccc5)cc34)cc2)cc(OC)c1OC | i | i | i | ? | i | ?
COc1cc(OC)cc(-c2cc3nc(C)c(CCC(=O)O)c(C)n3n2)c1 | i | 18µM | i | i | i | i
CC(=O)c1ccc(-n2nncc2C(C)(C)C)cc1 | i | i | ? | i[9.24 µM] | i | i
CSC1=NC2(CCN(C(=O)NC3CCCCC3)CC2)N=C1c1ccc(C)cc1 | i | nt | nt | nt | nt | i
O=C(c1ccc2nc[nH]c2c1)N1CCN(c2cccc(C(F)(F)F)c2)CC1 | i | i | i | i | ? | i
CCOC(=O)c1c(C)oc2ncnc(NCCCN3CCN(c4cc(C)ccc4C)CC3)c12 | i | nt | nt | nt | nt | i
COC(=O)c1ccc(CNCC(=O)Nc2ccc(C(=O)OC)cc2)cc1 | i | 16µM | i | i | i | i
CCOc1ccc(NC(=O)c2c(C)nn(-c3ccc(F)cc3)c2-n2cccc2)cc1 | i | nt | nt | nt | nt | i
O=C(CSc1ccccn1)Nc1ccc2c(c1)C(=O)c1ccccc1C2=O | i | ? | ? | 20.6µM | i | ?
O=C(Nc1ccn(Cc2c(F)c(F)cc(F)c2F)n1)c1ccc(COc2ccc(Cl)cc2Cl)o1 | i | i | i | i | i | 8.2µM
COc1ccc(CNC(=O)C2CC(c3cccc([N+](=O)[O-])c3)=NO2)cc1 (stereo not given) | i | 9.2µM | i | i | i | i
CCOc1ccccc1OCC(=O)Nc1ccc(S(=O)(=O)Nc2nc(C)cc(C)n2)cc1 | i | i | i | i | i | 18µM
CCc1c(C(=O)NCc2ccccc2Cl)[nH]c(C)c1C(C)=O | i | ? | i | i | i | 7.3µM
O=C(NCCCN1CCOCC1)c1ccc2c(=O)n(Cc3ccccc3)c(=S)[nH]c2c1 | i | i | 18.4µM | 16.4µM | i | i
O=C(C[n+]1ccccc1Cl)c1ccc(O)c(O)c1 | ? | nt | nt | nt | nt | i
CC(C)(C)c1ccc(C(=O)N2CCN(Cc3cc(=O)n4nc(-c5ccccc5F)sc4n3)CC2)cc1 | i | nt | nt | nt | nt | i
O=C(NN=Cc1cccc2ccccc12)C(=O)NN=Cc1cccc2ccccc12 | ? | 2.31µM | i | i | ? | i
Cn1ncc2c(NCCc3ccccc3)nc(Cl)nc21 | ? | i | i | i | i | 4.6µM
Cn1c(-c2ccc(C=O)s2)nc2c3ccccc3c3ccccc3c21 | ? | 10.3µM | i | i | ? | ?
CN(C(=O)COC(=O)c1n[nH]c(=O)c2ccccc12)c1ccccc1 | i | i | i | i | i | i
CC(=O)Oc1ccc(C2=Cc3ccc(OC(C)=O)cc3OC2C)cc1 (stereo not given) | ? | 4.1µM | ? | 16µM | ? | ?
CCc1ccccc1NC(=O)Cn1c(=O)n(CCCS(=O)(=O)C2CCCCC2)c(=O)c2ccccc21 | i | nt | nt | nt | nt | i
O=c1c2ccccc2oc2cc(NCCCN3CCOCC3)ccc12 | i | 16.4µM | i | i | ? | i
